Measurements from PubChem BioAssay (EPA / NIEHS).
Records with an inconclusive call do not appear. Activity calls are given as the source filed them. Rule for the calls: active = hit-call score of the fitted dose curve at least 0.9, where 1 is the maximum; inconclusive = response in the unintended direction; inactive = score below 0.9.

Assay: Tanguay_ZF_120hpf_NC_legacy: (Legacy) Oregon State University Tanguay Lab 120 Hour Post-fertilization zebrafish Assay for Notochord and Tail Malformation (AID 2283656)
Description: Tanguay_ZF_120hpf_legacy is a whole embryo, multiplexed endpoint assay using zebrafish larvae exposed for 120 hours post fertilization on a 96-well plate.Tanguay_ZF_120hpf_NC_legacy is one of one assay component(s) measured or calculated from the Tanguay_ZF_120hpf_legacy assay. It is designed to make measurements of zebrafish development as detected with brightfield microscopy of developing zebrafish embryos.Data from the assay component Tanguay_ZF_120hpf_NC_legacy was analyzed into 1 assay endpoints. This assay endpoint, Tanguay_ZF_120hpf_NC_legacy, was analyzed in the positive analysis fitting direction relative to DMSO as the negative control and baseline of activity. Using a type of morphology reporter, gain-of-signal activity can be used to understand changes in developmentals as they relate to the whole embryo. To generalize the intended target to other relatable targets, this assay endpoint is annotated to the zebrafish development intended target family, where the subfamily is embryonic notochord morphogenesis.
Zebrafish husbandry: Tropical 5D wild-type adult zebrafish were housed in at an approximate density of 1000 per 100 gallon tank at the Sinnhuber Aquatic Research Laboratory, Oregon State University, Corvallis, OR. Each tank was kept at standard laboratory conditions of 28C on a 14-h light/10-h dark photoperiod in fish water consisting of reverse osmosis water supplemented with a commercially available salt (Instant Ocean). Spawning funnels were placed into the tanks the night prior, and embryos were collected and staged. To increase bioavailability, the chorion was enzymatically removed using pronase (63.6mg/ml, >/= 3.5U/mg, Sigma-Aldrich: P5147) at 4 hours post fertilization (hpf) using a custom automated dechorionator.Chemical exposures: Six hpf dechorionated embryos were placed 1 embryo per well in a 96-well plate prefilled with 90 ul of EM using automated embryo placement systems (AEPS). Ten microliters of each row of dilution plate 2 was added to 2 exposure plates. The final DMSO concentration used was 0.64% (vol/vol). Thirty-two embryos were also exposed to 5uM trimethyltin chloride (positive control). Plates were sealed to prevent evaporation and foil covered to reduce light exposure and kept in a 28C incubator. Embryos were statically exposed until 120 hpf. At 24 hpf, embryos were assessed for photomotor response using a custom photomotor response analysis tool (PRAT) and for developmental toxicity endpoints (MO24: mortality at 24 hpf, DP: developmental progression, SM: spontaneous movement, and NC: notochord distortion). At 120 hpf, locomotor activity was measured using Viewpoint Zebralab and assessed for 18 endpoints. Zebrafish acquisition and analysis program (ZAAP), a custom program designed to inventory, acquire, and manage zebrafish data, was used to collect developmental endpoints as either present or absent (i.e., binary responses were recorded). If mortality occurred for an embryo (at either 24 or 120 hpf), the non-mortality endpoints were not measured.
With `CCCC(=NOCC)C1=C(O)CC(CC(C)SCC)CC1=O` (stereo not given) the outcome was “inactive”. In the case of `CCNP(=S)(OC)O/C(C)=C/C(=O)OC(C)C` (stereo not given), the outcome is reported as “inactive”. With `Clc1nc(Cl)nc(Nc2ccccc2Cl)n1` the outcome was “inactive”. With `Cc1cnc(C2=NC(C)(C(C)C)C(=O)N2)c(C(=O)O)c1` (stereo not given) the outcome was “inactive”. In the case of `CCN(CC)c1nc(C)cc(OP(=S)(OC)OC)n1`, the outcome is reported as “inactive”. In the case of `Nc1c(Cl)c(F)nc(OCC(=O)O)c1Cl`, the outcome is reported as “inactive”. For `CCCCC(O)(Cn1cncn1)c1ccc(Cl)cc1Cl` (stereo not given), the outcome was “inactive”. For `CC1(C)CON(Cc2ccccc2Cl)C1=O`, the outcome was “inactive”. In the case of `CN/C(=N\[N+](=O)[O-])NCc1cnc(Cl)s1`, the outcome is reported as “inactive”. In the case of `O=C(O)c1c(Cl)ccc2cc(Cl)cnc12`, the outcome is reported as “inactive”. In the case of `CS(=O)(=O)c1ccc(C(=O)C2C(=O)CCCC2=O)c([N+](=O)[O-])c1`, the outcome is reported as “inactive”. For `CSC(=O)c1c(C(F)F)nc(C(F)(F)F)c(C(=O)SC)c1CC(C)C`, the outcome was “inactive”. With `COC(=O)N(C(=O)N1CO[C@@]2(C(=O)OC)Cc3cc(Cl)ccc3C2=N1)c1ccc(OC(F)(F)F)cc1` the outcome was “inactive”. With `CC1(C)CCC(=Cc2ccc(Cl)cc2)C1(O)Cn1cncn1` (stereo not given) the outcome was “inactive”. For `CCOP(=O)(OCC)Oc1nc(Cl)c(Cl)cc1Cl`, the outcome was “inactive”. For `CCN(CC)C(=O)C(C)Oc1cccc2ccccc12` (stereo not given), the outcome was “inactive”. In the case of `CC(C)(C)C(=O)C(Oc1ccc(Cl)cc1)n1cncn1` (stereo not given), the outcome is reported as “inactive”. With `COC(=O)NC(=S)Nc1ccccc1NC(=S)NC(=O)OC` the outcome was “inactive”. For `COP(=O)(OC)O/C(C)=C/C(=O)N(C)C`, the outcome was “inactive”. With `CC1(C)C(C(=O)OC(C#N)c2cccc(Oc3ccccc3)c2)C1(C)C` (stereo not given) the outcome was “inactive”. In the case of `COP(=S)(OC)Oc1ccc([N+](=O)[O-])c(C)c1`, the outcome is reported as “inactive”. With `Cc1c(COC(=O)[C@@H]2[C@H](/C=C(\Cl)C(F)(F)F)C2(C)C)cccc1-c1ccccc1` the outcome was “inactive”. In the case of `CC(C)C1(C)N=C(c2ncccc2C(=O)O)NC1=O` (stereo not given), the outcome is reported as “inactive”. With `CCOC(=O)C(C)OC(=O)c1cc(Oc2ccc(C(F)(F)F)cc2Cl)ccc1[N+](=O)[O-]` (stereo not given) the outcome was “inactive”. In the case of `COP(=S)(OC)SCn1nnc2ccccc2c1=O`, the outcome is reported as “inactive”. In the case of `CCOc1nc(F)cc2nc(S(=O)(=O)Nc3c(Cl)cccc3Cl)nn12`, the outcome is reported as “inactive”. In the case of `O=P(O)(O)CCCl`, the outcome is reported as “inactive”. In the case of `CCNC(=O)NC(=O)C(C#N)=NOC`, the outcome is reported as “inactive”. In the case of `OC(c1ccc(Cl)cc1)(c1ccc(Cl)cc1)C(Cl)(Cl)Cl`, the outcome is reported as “inactive”. In the case of `CCOc1cc(C(C)(C)C)ccc1C1COC(c2c(F)cccc2F)=N1` (stereo not given), the outcome is reported as “inactive”. In the case of `CCCCOCN(C(=O)CCl)c1c(CC)cccc1CC`, the outcome is reported as “inactive”. In the case of `COC(=O)NS(=O)(=O)c1ccc(N)cc1`, the outcome is reported as “inactive”. In the case of `N#Cc1c(Cl)cccc1Cl`, the outcome is reported as “inactive”. In the case of `COCC(C)N(C(=O)CCl)c1c(C)csc1C` (stereo not given), the outcome is reported as “inactive”. For `Nc1c(Cl)c(Cl)nc(C(=O)O)c1Cl`, the outcome was “inactive”. In the case of `CCCCC(C#N)(Cn1cncn1)c1ccc(Cl)cc1` (stereo not given), the outcome is reported as “inactive”. With `CC(C)N1C(=O)N(c2ccccc2)CSC1=NC(C)(C)C` the outcome was “inactive”. For `COc1cc(Cl)c(OC)cc1Cl`, the outcome was “inactive”. In the case of `O=c1n(Cl)c(=O)n(Cl)c(=O)n1Cl`, the outcome is reported as “inactive”. In the case of `CC(C)NC(=O)N1CC(=O)N(c2cc(Cl)cc(Cl)c2)C1=O`, the outcome is reported as “inactive”.
